PubChem BioAssay (Tox21)
Inconclusive results are not listed. Active and inactive are the calls of the source. Calls come from the whole dose curve.

test: qHTS assay to identify small molecule agonists of the NFkB signaling pathway - cell viability counter screen (AID 1159515); conditions: NFkB-bla ME-180 viability, CellTiter-Glo luminescence, 5 h; series mostly up to 61 µM; note: nearly all actives have a fitted effect of over 55% in size
Excerpt: National Center for Advancing Translational Sciences [NCATS]
NIH Chemical Genomics Center [NCGC]
U.S. Environmental Protection Agency [EPA]
National Institutes of Environmental Health Sciences [NIEHS]
National Toxicology Program [NTP]
U.S. Food and Drug Administration [FDA]
Transcription factors and their stimulated target gene expression play pivotal roles across many cellular processes including responses to environmental stimuli. Proper regulation of associated pathways is critical to maintain cell health and function. Constitutive activation of transcription factor pathways has been implicated in tumors as it may block cellular functions such as apoptosis and lead to invasion and metastasis. One important transcription factor that stimulates gene expression in response to cytokines, UV radiation, and other stimuli is nuclear factor-kappa B (NFkB). To measure activation of the NFkB pathway, the CellSensor NFkB-bla ME-180 cell line (Life Technologies, Carlsbad, CA) that stably expresses beta-lactamase reporter gene under the regulation of a NF-kB response element was used. This assay allows measurement of the NFkB pathway activity induced by compounds in a ME-180 cell line. This system quantitates NF-kB activity using a FRET-based assay system where beta-lactamase expression disrupts FRET, allowing for fluorescent measurement of activity. This cell line has been used to screen the Tox21 10K compound library and to identify compounds that induce the NFkB pathway activity. The cytotoxicity of the Tox21 compound library against the NFkB-bla ME-180 cell line was tested in parallel by measuring cell viability using the CellTiter-Glo assay in the same wells.
Tox21 Assay Protocol Summary:
NFkB-bla ME-180 cells were dispensed at 2,000 cells/6 uL of assay medium per well into black wall/clear-bottom 1536-well plates using a Multidrop Combi (ThermoFisher Scientific, Waltham, MA) dispenser. After the assay plates were incubated at 37 C and 5% CO2 for an overnight, 23 nL of compounds dissolved in DMSO, positive controls or DMSO only was transferred to the assay plate by a Pintool station (Kalypsys, San Diego, CA). The assay plates were incubated at 37 C and 5% CO2 for 5 hr. One uL of LiveBLAzer B/G FRET substrate (Life Technologies) was added using a Flying Reagent Dispenser (Aurora Discovery, San Diego, CA) and the plates were incubated at room temperature for 1.5 hr. Fluorescence intensity (405 nm excitation, 460 nm and 530 nm emissions) was measured using an Envision plate reader (PerkinElmer, Shelton, CT). For cytotoxicity, 3 ul/well of CellTiter-Glo reagent was added into the assay plates using an FRD. After 30 min incubation at room temperature, the luminescence intensity was measured using a ViewLux plate reader (PerkinElmer).

| SMILES | outcome |
| --- | --- |
| CCNc1nc(NCC)nc(SC)n1 | inactive |
| CC(C)N(Cc1ccccc1)C(=O)C(C)(C)C | inactive |
| CNC(=O)NC(O)C(Cl)(Cl)Cl (stereo not given) | inactive |
| CN(CCO)CCO | inactive |
| C=C(Cl)CSC(=S)N(CC)CC | inactive |
| C=CCC1(C(C)CC)C(=O)NC(=O)NC1=O (stereo not given) | inactive |
| COC[C@@H](NC(C)=O)C(=O)NCc1ccccc1 | inactive |
| O=S1(=O)OCCO1 | inactive |
| CN(C)C1CCCCC1 | inactive |
| NC(=O)CS(=O)C(c1ccccc1)c1ccccc1 (stereo not given) | inactive |
| C[N+]1(C)CCCCC1 | inactive |
| BrCCc1ccccc1 | inactive |
| O=C(O)C(F)(F)C(F)(F)C(F)(F)C(F)(F)C(F)(F)C(F)(F)F | inactive |
| COc1ccc(C=O)cc1O | inactive |
| CCN(CC)CCOC(=O)C(O)(c1ccccc1)c1ccccc1 | inactive |
| ClC(Cl)(Cl)Cl | inactive |
| CC(=O)OCC1=C(C(=O)O)N2C(=O)[C@@H](N)[C@H]2SC1 | inactive |
| C1CN2CCC1CC2 | inactive |
| ClCCCCl | inactive |
| CCN[C@@H](C)Cc1ccccc1 | inactive |

| SMILES | outcome |
| --- | --- |
| [O-][Br+2]([O-])O | inactive |
| C/C=C/CC#N | inactive |
| N=C(N)[Se] | inactive |
| CCNc1nc(Cl)nc(NC(C)(C)C)n1 | inactive |
| [P]#[In] | inactive |
| CC(C)(C)NC[C@H](O)c1ccc(O)cc1Cl | inactive |
| CC[C@@H](CO)NC(=O)[C@@H]1C=C2c3cccc4[nH]cc(c34)C[C@H]2N(C)C1 | inactive |
| CC[C@H](N)c1ccccc1 | inactive |
| CCCOC(=O)Cc1ccc(OCC(=O)N(CC)CC)c(OC)c1 | inactive |
| Clc1ccc(C(Cl)(Cl)Cl)cn1 | inactive |
| COC(=O)c1ccccc1CS(=O)(=O)NC(=O)Nc1nc(OC)cc(OC)n1 | inactive |
| COC(=O)[C@@H](N)CCCN/C(N)=N/[N+](=O)[O-] | inactive |
| COc1cccc(C=O)c1 | inactive |
| O=C1CCCCC1Cl (stereo not given) | inactive |
| ClCCCCCCCl | inactive |
| OP(O)c1ccccc1 | inactive |
| CCCC[N+](=O)[O-] | inactive |
| Cc1ccc(S(=O)(=O)N[C@@H](CCCCN)C(=O)CCl)cc1 | inactive |
| CS(=O)(=O)Cl | inactive |
| Cc1cc(OC(=O)N(C)C)nn1C(=O)N(C)C | inactive |
